Assay outcomes from PubChem.
D1 antagonist: human D1 dopamine receptor antagonism. P21728. 360,000 tested, 3.2% active. AID 504652. HEK293 TREx D1 cells, calcium flux, dopamine EC80; active compounds read low. activity change, negative = inhibition, % at 10 µM; in the data active = activity change below about -30%; also: % is scaled to controls: 0 for no effect and ±100 for the full control effect
Target sequence (P21728 whole entry, looked up): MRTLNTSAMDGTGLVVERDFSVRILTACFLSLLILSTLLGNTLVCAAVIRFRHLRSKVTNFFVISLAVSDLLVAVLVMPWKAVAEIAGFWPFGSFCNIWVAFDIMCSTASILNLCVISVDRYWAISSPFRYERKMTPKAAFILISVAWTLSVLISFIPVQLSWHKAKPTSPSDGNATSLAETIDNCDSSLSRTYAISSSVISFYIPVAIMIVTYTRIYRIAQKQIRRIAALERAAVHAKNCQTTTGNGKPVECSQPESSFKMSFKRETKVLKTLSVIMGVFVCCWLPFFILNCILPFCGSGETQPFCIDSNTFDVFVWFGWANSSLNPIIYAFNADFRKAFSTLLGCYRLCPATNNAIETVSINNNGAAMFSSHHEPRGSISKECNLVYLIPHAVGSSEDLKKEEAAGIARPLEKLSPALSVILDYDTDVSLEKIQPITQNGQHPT
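Allosteric or orthosteric antagonism assessed as attenuation of the calcium response to EC80 dopamine, added 180 s after compound, in induced HEK293 Trex D1 cells loaded with no-wash calcium dye.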
D1 PAM: potentiators of human D1 dopamine receptor | 360,000 tested, 0.036% active | potentiation, % at 10 µM | P21728 | HEK293 TREx D1 cells, calcium flux, dopamine EC20 potentiation | AID 504651; in the data active = potentiation above about 30%; also: 0% is about no effect
TRHR ag: activates the human TRH receptor; P34981; TRHR cells, calcium flux fluo-8, FDSS agonist mode; activation, % at 2 µM; 360,000 tested, 0.18% active; AID 493084; also: 0% is about no effect
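TRHR-expressing cells, plated overnight in medium with 10% serum, were loaded with fluo-8 calcium dye at room temperature. After a 10 s baseline, library compound was pin-added and calcium release was recorded kinetically (ex 480/em 530) as agonist response.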
D1 agonist: agonists of human D1 dopamine receptor; AID 504660; HEK293 T-REx D1 cells, calcium flux, agonist mode; 360,000 tested, 1% active; activation, % at 2 µM; P21728; also: 0% is about no effect
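Agonism was scored from calcium flux recorded over 180 s (1 read/s) after pintool compound addition, following a 10-cycle baseline. Cells were inducible force-coupled HEK293 TREx D1, plated overnight at 30 C and loaded with no-wash calcium dye.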
TRHR PAM: allosteric enhancers of human TRH receptor; P34981; TRHR cells, fluo-8 calcium fluorescence, EC20 TRH enhancement; enhancement, % at 2 µM; 360,000 tested, 0.66% active; AID 493056; in the data active = enhancement above about 30%; also: 0% is about no effect
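Enhancer read-out: after compound pinning and an initial kinetic agonist-mode read, an EC20 of TRH (10 nM final) was injected and fluo-8 calcium signal (Ex 480/Em 530) followed at 1 s/cycle for 100 cycles in TRHR-expressing cells.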
Numbers without * were called inactive; · = no result shown; ! = repeats disagree. Hits are enriched below; roughly 4.7% of the tested compounds scored in any of these assays. Rule as the data show it, unless noted: active = activation above about 30%; inactive = the rest.

SMILES | D1 antagonist | D1 PAM | TRHR ag | D1 agonist | TRHR PAM
COc1ccc(CCNC(=O)C2=C(C)C(=O)OC23CCCCC3)c(OC)c1OC | -11 | -4 | 0 | 0 | 31*
COc1cccc(C(=O)Nc2ccccc2OCc2cc(=O)n3cc(C)ccc3n2)c1 | 4 | -1 | 0 | -2 | -1
COc1ccccc1NC(=O)c1ccc(S(=O)(=O)N2CCC(C)CC2)cc1 | -32* | -4 | -1 | 2 | -11
CCCOc1ccc(C(=O)NNC(=S)NC(=O)c2ccccc2)cc1 | -11 | 22 | 38* | 197* | 2
Nn1c(Cc2ccccc2F)nnc1SCCOc1ccc(Cl)cc1 | -39* | -6 | -1 | 0 | 5
O=C(NNC(=O)c1ccc(NC(=O)c2ccccc2)cc1)Nc1ccccc1 | -5 | -3 | 1 | 9 | -9
CN1CC2=Cc3ccccc3OC23Oc2ccccc2C=C3C1 | -51* | -16 | 0 | 13 | 0
COc1ccc(C2(c3ccc(OC)cc3)NC(=O)N(CC(=O)N(C)C3CCC(C)CC3)C2=O)cc1 (centres undefined) | 13 | 1 | 2 | 7 | 1
Cc1ccnc(NC(c2ccccc2F)c2ccc3cccnc3c2O)c1 (centres undefined) | 2 | -5 | 3 | 1 | 8
O=C(Cc1ccccc1)N1CCN=C1SCc1cccc([N+](=O)[O-])c1 | -23 | -4 | 0 | 0 | 31*
Cc1cc(O)c(C(c2cccc(Cl)c2)N2CCN(c3ccccc3)CC2)c(=O)n1Cc1ccco1 (centres undefined) | 6 | -2 | 0 | 2 | 1
CCCCNC(=O)N1CCC(CCC(=O)N(C)Cc2ccccc2)CC1 | 25 | -7 | 0 | -2 | -6
COc1ccccc1NC(=O)CNC(=O)Cn1c(C)cc2ccccc2c1=O | -65* | -5 | 0 | -4 | 23
COc1ccc(S(=O)(=O)NC(N)=NCCc2ccccc2OC)cc1 | -53* | -6 | 0 | 2 | -6
CCCOc1ccc(/C=N/NC(=O)c2ccc3c(c2)OCO3)c(OCCC)c1 | -42* | · | 0 | 5 | -7
Cc1cccc(CSCc2ccc(C(=O)NC3CCCC3)o2)c1 | -46* | -12 | 0 | 17 | -4
COc1cccc(C(=O)Nc2ccc(C(=O)OCc3cc(=O)n4nc(C5CC5)sc4n3)cc2)c1 | 4 | -1 | 0 | 1 | -2
O=C(CN(Cc1ccccc1)S(=O)(=O)c1cccc(C(F)(F)F)c1)NC1CCCCC1 | -31* | 1 | 1 | 5 | -9
Cc1ccc(S(=O)(=O)N2CCC(C(=O)NCc3ccccc3CN3CCCC3)CC2)cc1C | -35* | -13 | 0 | 7 | 1
COCCn1c(-c2ccccc2)nc2ccccc21 | -1 | 1 | -1 | 3 | -2
O=C(CSCc1c(Cl)cccc1Cl)NCc1ccco1 | -31* | -6 | 0 | 0 | -4
COc1cccc(-c2cc(C(=O)NCCc3ccc(OC)c(OC)c3)no2)c1 | 3 | -1 | 1 | 24 | -1
Cc1ccc(/C=C/C(=O)N2CCC(Cc3ccccc3)CC2)cc1 | -33* | -9 | 1 | 10 | 6
COc1cccc(C(=O)Nc2ccc3[nH]ncc3c2)c1 | -34* | -8 | -1 | -2 | 1
CC(C)(C)c1ccc(NC(=O)Nc2ccc(F)cc2)cc1 | -17 | -7 | 1 | 14 | -3
SMILES | D1 antagonist | D1 PAM | TRHR ag | D1 agonist | TRHR PAM
CSC1=NC2(CC(c3ccccc3)Oc3cc(O)ccc32)CC(C)(C)N1 (centres undefined) | 30 | 8 | 0 | 167* | 3
Cc1csc(NC(=O)c2cc3c(s2)-c2ccccc2OC3)n1 | -9 | 3 | 0 | 3 | 3
NS(=O)(=O)c1ccc(NC(=O)C(Sc2ccccc2)c2ccccc2)cc1 (centres undefined) | -33* | 0 | 1 | 4 | -3
O=C(NC(=O)c1ccccc1)Nc1ccc(Cl)cn1 | 18 | 1 | 1 | 0 | -11
FC(F)(F)c1cccc(NC(=S)NCC2COc3ccccc3O2)c1 (centres undefined) | -35* | -4 | 0 | 12 | -1
Cc1cccc(Nc2nc(-c3c(C)nc4ccccn34)cs2)c1 | -46* | -2 | -1 | 8 | 5
COc1ccc(C2CC(=O)c3cc(-c4nc(-c5cccc([N+](=O)[O-])c5)cs4)c(=O)n(-c4ccccc4N)c3C2)cc1 (centres undefined) | 9 | 0 | -1 | 4 | 17
CC1CCc2nn(CC(=O)NCCCN3CCCC3=O)cc2C1 (centres undefined) | 21 | · | 0 | 1 | -5
Cc1ccc(NC(=O)Cn2cnc3cc([N+](=O)[O-])ccc3c2=O)c(Cl)c1 | -20 | -10 | -1 | 38* | 10
CCc1ccc(-c2cc(C(=O)N/N=C/c3ccccn3)[nH]n2)cc1 | 1 | 2 | 0 | 0 | 3
O=C(Nc1ccc(F)cc1)c1cccnc1NCCc1ccccc1 | -33* | -4 | 1 | 1 | -2
CCOc1ccc(CCNc2ncnc3onc(-c4ccc(Cl)cc4)c23)cc1 | -48* | 0 | 1 | 24 | 9
COc1ccc(S(=O)(=O)Nc2ccc3c(c2)sc(=O)n3C)cc1Cl | -18 | 0 | 0 | 10 | -2
CCN(CC)C1=CC2=CC(=C(C#N)C#N)CCC2CC1 (centres undefined) | -82* | -10 | 0 | 487* | 4
COc1cc(NC(=O)C2CCN(c3nnc(C)c4c(C)n(-c5ccccc5)nc34)CC2)cc(OC)c1 | -40* | -2 | -1 | 2 | 5
O=C(CSc1nnc(-c2ccncc2)n1-c1ccccc1)NCC1CCCO1 (centres undefined) | -51* | -8 | 0 | 3 | -6
Cc1cc(C)cc(NC(=O)c2cc(S(=O)(=O)N3CCOCC3)cn2C)c1 | -8 | -4 | 0 | 4 | 14
COc1ccc(CN2CCN(c3ncnc4sc5c(c34)CC(C)CC5)CC2)cc1F (centres undefined) | 18 | -1 | 0 | -2 | 1
COC(=O)CCC(=O)NNC(=O)c1cccc(Br)c1 | -38* | -4 | 0 | 2 | -5
COc1ccccc1CNC(=O)Cc1csc2nc(-c3ccccc3)cn12 | -35* | -3 | 0 | -2 | -2
Cc1ccc(C(=O)NC(C(=O)NC2CCCC2)c2ccccc2)cc1 (centres undefined) | 18 | -3 | 0 | 1 | 13
CCOc1ccc2nc(N3CCCC(C(=O)NCCc4ccc(SC)cc4)C3)sc2c1 (centres undefined) | 4 | 0 | 0 | -1 | 15
O=C1c2ccccc2NC(c2ccc(-c3ccccc3F)o2)N1O (centres undefined) | · | -3 | -1 | 0 | 36*
